This passage reports inhibition results from ChEMBL document CHEMBL1961873, “Compounds: GSK PKIS; Assays: Nanosyn kinase panel” (2012).

Test [1] concerns the target Tyrosine-protein kinase SYK (Homo sapiens) (UniProt P43405). The following applies: at 1 µM.
The target of test [2] is T1, Tyrosine-protein kinase Tec (Homo sapiens) (UniProt P42680).
T1 sequence (whole entry): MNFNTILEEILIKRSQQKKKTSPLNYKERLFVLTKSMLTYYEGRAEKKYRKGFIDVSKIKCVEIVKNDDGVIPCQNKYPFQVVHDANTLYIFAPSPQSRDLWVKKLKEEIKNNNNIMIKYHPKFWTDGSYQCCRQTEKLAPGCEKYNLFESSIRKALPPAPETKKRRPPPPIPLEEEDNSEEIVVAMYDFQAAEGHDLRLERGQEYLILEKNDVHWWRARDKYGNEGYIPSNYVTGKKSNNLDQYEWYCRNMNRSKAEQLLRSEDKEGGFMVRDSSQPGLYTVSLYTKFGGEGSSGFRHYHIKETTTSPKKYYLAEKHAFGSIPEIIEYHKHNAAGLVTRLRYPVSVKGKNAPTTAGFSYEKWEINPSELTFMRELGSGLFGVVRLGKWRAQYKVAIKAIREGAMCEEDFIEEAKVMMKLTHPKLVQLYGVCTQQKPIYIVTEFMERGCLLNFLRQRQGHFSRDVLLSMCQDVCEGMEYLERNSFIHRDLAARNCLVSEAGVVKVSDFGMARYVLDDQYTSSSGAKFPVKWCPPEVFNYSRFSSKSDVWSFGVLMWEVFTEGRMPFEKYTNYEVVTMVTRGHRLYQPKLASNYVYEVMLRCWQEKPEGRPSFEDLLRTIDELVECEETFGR
Particulars: at 0.1 µM.

The target of test [3] is T1, Tyrosine-protein kinase Tec (Homo sapiens). The following applies: at 1 µM.
Test [4] addresses Angiopoietin-1 receptor (Homo sapiens) (UniProt Q02763). The following applies: at 0.1 µM.
The target is the same in test [5]. Particulars: at 1 µM.
Test [6] addresses T2, Non-receptor tyrosine-protein kinase TNK1 (Homo sapiens) (UniProt Q13470).
T2 sequence (whole entry): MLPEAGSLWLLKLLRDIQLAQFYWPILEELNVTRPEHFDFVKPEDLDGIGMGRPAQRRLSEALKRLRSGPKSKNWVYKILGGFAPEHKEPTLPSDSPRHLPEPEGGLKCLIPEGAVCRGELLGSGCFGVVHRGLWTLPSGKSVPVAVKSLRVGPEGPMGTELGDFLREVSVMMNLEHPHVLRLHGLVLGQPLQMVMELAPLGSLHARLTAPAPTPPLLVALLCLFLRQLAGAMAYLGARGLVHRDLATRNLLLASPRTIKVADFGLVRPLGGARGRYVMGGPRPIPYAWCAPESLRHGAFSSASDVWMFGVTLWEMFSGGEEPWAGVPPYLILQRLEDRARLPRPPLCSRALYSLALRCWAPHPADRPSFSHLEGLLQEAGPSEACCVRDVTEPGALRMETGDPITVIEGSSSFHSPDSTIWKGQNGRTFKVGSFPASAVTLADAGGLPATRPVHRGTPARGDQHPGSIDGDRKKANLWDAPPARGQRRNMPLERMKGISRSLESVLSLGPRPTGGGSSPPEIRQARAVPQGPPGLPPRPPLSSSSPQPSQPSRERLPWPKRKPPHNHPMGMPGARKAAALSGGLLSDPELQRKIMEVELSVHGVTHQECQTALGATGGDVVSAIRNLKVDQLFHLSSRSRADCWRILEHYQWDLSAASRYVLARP
The following applies: at 0.1 µM.

The target of test [7] is T2, Non-receptor tyrosine-protein kinase TNK1 (Homo sapiens). The following applies: at 1 µM.
The target of test [8] is Activated CDC42 kinase 1 (Homo sapiens) (UniProt Q07912). Particulars: at 0.1 µM.
Activated CDC42 kinase 1 (Homo sapiens), sequence (Q07912 whole entry, looked up): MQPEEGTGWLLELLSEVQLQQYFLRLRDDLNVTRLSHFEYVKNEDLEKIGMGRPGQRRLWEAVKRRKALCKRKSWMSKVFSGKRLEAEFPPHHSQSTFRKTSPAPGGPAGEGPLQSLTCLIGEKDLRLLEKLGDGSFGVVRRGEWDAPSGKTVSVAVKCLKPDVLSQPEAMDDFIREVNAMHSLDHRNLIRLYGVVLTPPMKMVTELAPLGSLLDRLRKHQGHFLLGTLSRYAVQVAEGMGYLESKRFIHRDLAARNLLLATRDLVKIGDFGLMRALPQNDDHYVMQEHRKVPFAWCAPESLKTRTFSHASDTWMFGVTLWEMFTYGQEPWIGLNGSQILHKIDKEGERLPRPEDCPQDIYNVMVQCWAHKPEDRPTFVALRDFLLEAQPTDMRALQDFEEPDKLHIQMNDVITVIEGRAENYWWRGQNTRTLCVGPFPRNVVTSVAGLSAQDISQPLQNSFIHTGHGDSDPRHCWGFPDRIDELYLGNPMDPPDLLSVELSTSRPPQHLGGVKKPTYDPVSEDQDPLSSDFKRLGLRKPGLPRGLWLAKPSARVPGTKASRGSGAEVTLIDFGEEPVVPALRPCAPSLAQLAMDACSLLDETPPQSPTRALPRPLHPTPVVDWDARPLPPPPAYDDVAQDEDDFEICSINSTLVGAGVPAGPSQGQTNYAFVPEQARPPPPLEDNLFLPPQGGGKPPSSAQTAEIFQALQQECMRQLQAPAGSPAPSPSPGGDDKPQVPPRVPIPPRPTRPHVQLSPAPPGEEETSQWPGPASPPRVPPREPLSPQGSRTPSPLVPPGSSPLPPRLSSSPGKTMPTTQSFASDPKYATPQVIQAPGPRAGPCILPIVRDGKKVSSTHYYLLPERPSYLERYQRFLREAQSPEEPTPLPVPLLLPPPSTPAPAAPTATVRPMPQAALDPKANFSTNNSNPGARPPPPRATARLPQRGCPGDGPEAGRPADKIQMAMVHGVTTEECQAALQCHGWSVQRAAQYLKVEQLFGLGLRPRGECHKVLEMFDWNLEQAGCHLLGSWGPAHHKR
For test [9] the target is unchanged. Particulars: at 1 µM.
Test [10] deals with High affinity nerve growth factor receptor (Homo sapiens) (UniProt P04629). The following applies: at 0.1 µM.
High affinity nerve growth factor receptor (Homo sapiens), sequence (P04629 33-796 limits assumed): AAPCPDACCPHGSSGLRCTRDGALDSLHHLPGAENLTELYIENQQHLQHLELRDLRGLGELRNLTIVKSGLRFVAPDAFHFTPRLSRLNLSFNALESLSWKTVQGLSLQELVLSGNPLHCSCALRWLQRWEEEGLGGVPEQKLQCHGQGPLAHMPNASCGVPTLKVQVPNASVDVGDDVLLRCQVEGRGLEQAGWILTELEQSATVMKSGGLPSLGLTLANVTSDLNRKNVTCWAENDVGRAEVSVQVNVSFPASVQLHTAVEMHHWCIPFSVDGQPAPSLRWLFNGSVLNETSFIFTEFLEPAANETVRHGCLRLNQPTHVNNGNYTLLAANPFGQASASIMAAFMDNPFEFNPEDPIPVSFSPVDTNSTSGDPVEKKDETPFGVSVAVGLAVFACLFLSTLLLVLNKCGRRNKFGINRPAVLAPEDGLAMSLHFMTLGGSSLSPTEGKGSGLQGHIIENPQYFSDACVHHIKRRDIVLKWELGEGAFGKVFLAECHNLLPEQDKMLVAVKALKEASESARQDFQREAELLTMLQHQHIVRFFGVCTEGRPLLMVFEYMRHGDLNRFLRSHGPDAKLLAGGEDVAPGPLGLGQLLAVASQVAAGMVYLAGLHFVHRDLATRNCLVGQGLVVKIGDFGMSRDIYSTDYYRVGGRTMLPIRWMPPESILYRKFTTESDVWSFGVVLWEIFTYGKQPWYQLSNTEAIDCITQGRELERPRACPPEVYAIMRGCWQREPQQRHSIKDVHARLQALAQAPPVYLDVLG
The target is the same in test [11]. The following applies: at 1 µM.
Test [12] has as its target BDNF/NT-3 growth factors receptor (Homo sapiens) (UniProt Q16620). Particulars: at 0.1 µM.
Test [13] has the same target. Particulars: at 1 µM.
In test [14] the target is NT-3 growth factor receptor (Homo sapiens) (UniProt Q16288). The following applies: at 0.1 µM.
NT-3 growth factor receptor (Homo sapiens), sequence (Q16288 32-839 limits assumed): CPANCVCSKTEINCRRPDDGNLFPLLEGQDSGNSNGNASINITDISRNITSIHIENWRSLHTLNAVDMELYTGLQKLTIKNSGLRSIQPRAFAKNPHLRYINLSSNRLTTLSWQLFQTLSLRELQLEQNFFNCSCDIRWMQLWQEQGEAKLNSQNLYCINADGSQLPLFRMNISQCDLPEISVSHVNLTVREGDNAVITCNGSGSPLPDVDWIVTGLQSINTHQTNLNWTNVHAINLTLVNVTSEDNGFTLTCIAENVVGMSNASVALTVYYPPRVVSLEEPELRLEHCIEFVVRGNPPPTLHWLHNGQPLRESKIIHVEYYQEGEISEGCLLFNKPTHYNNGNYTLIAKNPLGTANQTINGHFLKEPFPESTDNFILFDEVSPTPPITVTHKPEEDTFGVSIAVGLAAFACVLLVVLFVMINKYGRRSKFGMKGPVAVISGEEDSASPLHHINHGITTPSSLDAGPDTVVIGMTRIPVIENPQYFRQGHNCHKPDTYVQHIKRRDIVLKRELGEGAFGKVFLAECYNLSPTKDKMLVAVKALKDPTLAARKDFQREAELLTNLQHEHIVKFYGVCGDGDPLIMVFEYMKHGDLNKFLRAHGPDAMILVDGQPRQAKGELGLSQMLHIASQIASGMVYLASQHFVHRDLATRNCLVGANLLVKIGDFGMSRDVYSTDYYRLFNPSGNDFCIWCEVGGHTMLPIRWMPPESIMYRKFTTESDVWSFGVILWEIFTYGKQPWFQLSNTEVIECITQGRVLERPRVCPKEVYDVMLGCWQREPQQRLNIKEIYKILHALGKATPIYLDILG
Test [15] has the same target. The following applies: at 1 µM.
The target in test [16] is T3, Tyrosine-protein kinase TXK (Homo sapiens) (UniProt P42681).
T3 sequence (whole entry): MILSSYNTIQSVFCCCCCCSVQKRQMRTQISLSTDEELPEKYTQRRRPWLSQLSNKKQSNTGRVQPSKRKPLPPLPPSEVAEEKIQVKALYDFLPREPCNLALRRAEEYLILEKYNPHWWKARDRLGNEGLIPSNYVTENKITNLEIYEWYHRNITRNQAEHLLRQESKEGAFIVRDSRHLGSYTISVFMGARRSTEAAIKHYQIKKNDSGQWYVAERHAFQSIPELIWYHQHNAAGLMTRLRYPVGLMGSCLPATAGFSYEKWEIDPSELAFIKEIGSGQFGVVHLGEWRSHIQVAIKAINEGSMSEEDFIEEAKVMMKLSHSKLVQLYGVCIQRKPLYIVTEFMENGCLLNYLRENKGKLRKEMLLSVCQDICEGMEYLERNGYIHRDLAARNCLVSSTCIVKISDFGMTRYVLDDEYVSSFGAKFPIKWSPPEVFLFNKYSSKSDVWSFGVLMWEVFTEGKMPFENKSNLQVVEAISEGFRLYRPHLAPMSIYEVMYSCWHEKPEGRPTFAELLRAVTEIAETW
Particulars: at 0.1 µM.

Test [17] concerns the target T3, Tyrosine-protein kinase TXK (Homo sapiens). The following applies: at 1 µM.
In test [18] the target is Non-receptor tyrosine-protein kinase TYK2 (Homo sapiens) (UniProt P29597). The following applies: at 0.1 µM.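 Also: each value is a mean of the inhibition readings.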
Non-receptor tyrosine-protein kinase TYK2 (Homo sapiens), sequence (P29597 whole entry): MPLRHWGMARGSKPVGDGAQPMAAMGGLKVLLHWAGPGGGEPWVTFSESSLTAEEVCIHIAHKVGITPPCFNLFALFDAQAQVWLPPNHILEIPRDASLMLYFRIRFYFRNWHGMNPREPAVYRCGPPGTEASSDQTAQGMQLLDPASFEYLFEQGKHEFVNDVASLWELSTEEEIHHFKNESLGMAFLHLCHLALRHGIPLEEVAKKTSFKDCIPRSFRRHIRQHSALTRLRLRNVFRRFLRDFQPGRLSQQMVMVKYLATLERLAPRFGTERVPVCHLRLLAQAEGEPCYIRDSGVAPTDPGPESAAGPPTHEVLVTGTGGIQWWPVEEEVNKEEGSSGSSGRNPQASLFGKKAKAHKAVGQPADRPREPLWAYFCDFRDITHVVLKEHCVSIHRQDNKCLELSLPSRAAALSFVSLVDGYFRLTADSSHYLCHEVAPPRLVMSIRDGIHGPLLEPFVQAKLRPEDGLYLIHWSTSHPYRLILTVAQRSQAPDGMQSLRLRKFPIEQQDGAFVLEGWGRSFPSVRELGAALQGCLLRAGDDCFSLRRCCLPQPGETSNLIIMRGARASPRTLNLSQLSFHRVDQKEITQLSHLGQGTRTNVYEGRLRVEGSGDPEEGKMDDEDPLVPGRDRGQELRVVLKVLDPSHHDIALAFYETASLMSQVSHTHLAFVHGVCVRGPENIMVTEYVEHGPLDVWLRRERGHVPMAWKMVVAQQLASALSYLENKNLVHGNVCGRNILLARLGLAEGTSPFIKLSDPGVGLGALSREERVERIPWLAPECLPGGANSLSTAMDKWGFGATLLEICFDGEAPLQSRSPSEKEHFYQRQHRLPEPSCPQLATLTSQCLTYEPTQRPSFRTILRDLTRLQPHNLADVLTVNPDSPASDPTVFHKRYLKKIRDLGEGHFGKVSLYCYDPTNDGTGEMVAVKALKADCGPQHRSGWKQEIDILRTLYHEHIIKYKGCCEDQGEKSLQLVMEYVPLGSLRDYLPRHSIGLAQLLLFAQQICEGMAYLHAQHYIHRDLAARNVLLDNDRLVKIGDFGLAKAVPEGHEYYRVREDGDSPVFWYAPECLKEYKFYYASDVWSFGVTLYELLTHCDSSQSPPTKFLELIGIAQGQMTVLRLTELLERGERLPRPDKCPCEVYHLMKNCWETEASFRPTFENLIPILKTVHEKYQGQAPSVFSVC
The target of test [19] is T4, Dual specificity protein kinase TTK (Homo sapiens) (UniProt P33981).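 Also: reported figures are mean TTK inhibition at 1 µM.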
T4 sequence (whole entry): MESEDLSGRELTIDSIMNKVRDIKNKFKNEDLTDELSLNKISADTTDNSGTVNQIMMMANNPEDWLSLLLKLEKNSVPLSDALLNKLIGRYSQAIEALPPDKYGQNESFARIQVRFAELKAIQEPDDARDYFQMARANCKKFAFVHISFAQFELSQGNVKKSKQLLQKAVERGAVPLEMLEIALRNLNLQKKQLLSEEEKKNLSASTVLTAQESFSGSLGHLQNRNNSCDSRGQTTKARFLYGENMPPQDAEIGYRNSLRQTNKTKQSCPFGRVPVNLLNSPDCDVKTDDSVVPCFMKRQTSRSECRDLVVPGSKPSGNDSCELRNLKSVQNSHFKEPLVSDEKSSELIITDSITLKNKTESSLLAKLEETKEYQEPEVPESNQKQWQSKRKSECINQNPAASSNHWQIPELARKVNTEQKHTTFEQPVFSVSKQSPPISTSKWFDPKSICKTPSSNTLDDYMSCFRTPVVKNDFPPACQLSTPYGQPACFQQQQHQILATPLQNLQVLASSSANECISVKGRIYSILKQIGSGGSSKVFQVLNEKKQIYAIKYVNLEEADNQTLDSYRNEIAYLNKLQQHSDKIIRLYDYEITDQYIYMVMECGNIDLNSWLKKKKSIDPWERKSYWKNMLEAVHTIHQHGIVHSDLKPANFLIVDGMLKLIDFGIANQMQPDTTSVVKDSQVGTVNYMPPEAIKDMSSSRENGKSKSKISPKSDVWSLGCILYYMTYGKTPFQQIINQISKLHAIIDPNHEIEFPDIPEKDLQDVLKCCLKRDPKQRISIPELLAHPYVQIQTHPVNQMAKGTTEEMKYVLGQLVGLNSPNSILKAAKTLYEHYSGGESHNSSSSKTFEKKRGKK
Particulars: at 1 µM.

Test [20] addresses T5, Aurora kinase A (Homo sapiens) (UniProt O14965).
T5 sequence (whole entry): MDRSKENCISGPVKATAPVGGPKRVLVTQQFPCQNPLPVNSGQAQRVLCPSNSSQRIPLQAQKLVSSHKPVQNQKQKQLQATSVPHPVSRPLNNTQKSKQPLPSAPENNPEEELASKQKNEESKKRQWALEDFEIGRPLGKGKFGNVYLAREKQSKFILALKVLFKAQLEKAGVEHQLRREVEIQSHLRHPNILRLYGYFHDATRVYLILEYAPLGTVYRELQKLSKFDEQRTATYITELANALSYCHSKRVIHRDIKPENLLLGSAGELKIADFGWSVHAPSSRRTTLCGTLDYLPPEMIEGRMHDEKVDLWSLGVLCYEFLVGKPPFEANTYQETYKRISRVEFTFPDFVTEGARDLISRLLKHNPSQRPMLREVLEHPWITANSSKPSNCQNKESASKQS
The following applies: at 0.1 µM.

BDNF/NT-3 growth factors receptor (Homo sapiens), sequence (Q16620 32-822 limits assumed): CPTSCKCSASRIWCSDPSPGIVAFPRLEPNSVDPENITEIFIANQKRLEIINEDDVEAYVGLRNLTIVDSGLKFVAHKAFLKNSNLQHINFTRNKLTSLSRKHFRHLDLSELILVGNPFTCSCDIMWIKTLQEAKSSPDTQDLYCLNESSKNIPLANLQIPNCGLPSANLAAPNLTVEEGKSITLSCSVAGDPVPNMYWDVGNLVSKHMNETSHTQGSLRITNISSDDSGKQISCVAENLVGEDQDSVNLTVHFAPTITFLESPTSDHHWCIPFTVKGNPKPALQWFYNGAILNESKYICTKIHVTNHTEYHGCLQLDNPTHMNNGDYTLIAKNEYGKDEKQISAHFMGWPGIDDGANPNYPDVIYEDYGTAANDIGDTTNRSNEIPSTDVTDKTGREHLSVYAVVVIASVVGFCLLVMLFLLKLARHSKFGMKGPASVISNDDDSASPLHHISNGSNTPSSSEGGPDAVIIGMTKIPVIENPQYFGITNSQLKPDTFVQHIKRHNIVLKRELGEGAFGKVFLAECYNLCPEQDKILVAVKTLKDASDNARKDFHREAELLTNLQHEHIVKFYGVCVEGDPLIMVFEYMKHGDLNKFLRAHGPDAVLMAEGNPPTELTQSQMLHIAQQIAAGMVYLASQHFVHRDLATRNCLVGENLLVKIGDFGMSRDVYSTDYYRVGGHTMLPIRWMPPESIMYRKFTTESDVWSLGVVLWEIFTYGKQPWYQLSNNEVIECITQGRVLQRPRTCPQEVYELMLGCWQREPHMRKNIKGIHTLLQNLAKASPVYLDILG

Turning to `[O-][S+]1CCN(Cc2ccc(-c3ccc4ncnc(Nc5ccc(OCc6ccccc6)c(Cl)c5)c4c3)o2)CC1`, the inhibition is 0% in test [1]; -0.94% in [2]; 1.06% in test [3]; 0.37% in test [4]; 1.08% in test [5]; -0.33% in test [6]. Moreover, the inhibition is 9.61% in test [7]; 0.09% in test [8]; -0.42% in test [9]; 1.88% in test [10]; 3.75% in test [11]; 1.6% in test [12]. Further, the inhibition in [13] was 2.14%; in test [14] it was 0.66%; in test [15] it was 0.36%; in test [16], 0.16%; in test [17], 2.65%; in [18], -1.17%. For the same molecule, the inhibition in [19] was determined as 8.12%; in test [20], 1.75%.
`O=C1Nc2ccc(-c3cccnc3)cc2C1=Cc1cc(Br)c(O)c(Br)c1`: the inhibition in test [1] is -2.96%; in [2], 3.68%; in test [3], 8.99%; in test [4], 1.2%; in [5], 2.63%; in [6], 52.5%. Moreover, the inhibition in [7] stood at 80.6%; in test [8], 1.09%; in [9] it was 3.05%; in [10] it was 4.7%; in test [11], 12.8%; in test [12], 2.93%. In addition, the inhibition in test [13] came out at 12.2%; in [14] it was 4.91%; in test [15] it was 24.1%; in test [16] it was 2.22%; in [17], 6.14%; in test [18], 0.81%. Moreover, the inhibition in [19] was found to be 7.48%; in [20] it was 15.5%.
Consider `c1ccc(Nc2ncc(-c3ccccc3)o2)cc1`, for which the inhibition came to 3.14% in test [1]; 4.25% in [2]; 8.61% in test [3]; 3.52% in test [4]; 3.99% in test [5]; 5.05% in test [6]. Also, the inhibition in test [7] was found to be 9.74%; in test [8] it was 1.38%; in test [9], 0.93%; in test [10], 0.26%; in test [11], 6.98%; in test [12], 2.68%. Moreover, the inhibition in [13] was 9.78%; in test [14] it was 4.23%; in test [15], 8.89%; in test [16] it was 2.01%; in test [17], 6.4%; in test [18], -2.68%. For the same molecule, the inhibition in test [19] was found to be 16.1%; in test [20], 2.24%.
Regarding `CS(=O)(=O)CCNCc1nc(-c2ccc3ncnc(Nc4ccc(OCc5cccc(C(F)(F)F)c5)cc4)c3c2)cs1`, the inhibition is 2.72% in [1]; 4.74% in test [2]; 5.07% in test [3]; 5.84% in test [4]; 6.51% in [5]; 0.85% in [6]. For the same molecule, the inhibition in test [7] was determined as 2.82%; in test [8] it was 0.72%; in test [9], 3.3%; in test [10], 0.13%; in [11], 5.08%; in [12] it was 2.33%. In addition, the inhibition was 12.1% in [13]; 1.39% in test [14]; 7.81% in test [15]; 6.88% in test [16]; 5.83% in [17]; -3.62% in test [18]. The inhibition was determined as 2.16% in test [19] and 3.8% in test [20].
Regarding `O=C(Nc1ccc(Oc2ccc3[nH]c(NC(=O)c4ccco4)nc3c2)cc1)Nc1cc(C(F)(F)F)ccc1F`, the inhibition in test [1] was -2.67%; in test [2], -1.71%; in test [3], 0.35%; in test [4] it was 49.4%; in test [5], 82.4%; in [6], 9.16%. Also, the inhibition in test [7] stood at 58.6%; in [8], 0.17%; in [9], 0.5%; in [10], 30.2%; in [11], 85.5%; in test [12] it was 27.8%. Moreover, the inhibition is 73.9% in test [13]; 30.8% in test [14]; 89.6% in test [15]; -1.98% in test [16]; -1.15% in test [17]; 1.41% in test [18]. Besides, the values for the inhibition in test [19] and in test [20] were 13.6% and -1.76%, respectively.
Turning to `Nc1nccc(C#Cc2cncnc2Nc2ccc(OCc3cccc(F)c3)c(Cl)c2)n1`, the inhibition is -0.63% in test [1]; 5.34% in test [2]; 13.6% in test [3]; 4.38% in [4]; 3.5% in test [5]; 5.1% in test [6]. The inhibition came out at 8.89% in test [7]; 1.73% in test [8]; 3.21% in [9]; 4.45% in [10]; 9.29% in [11]; 3.48% in test [12]. Besides, the inhibition is 11.3% in test [13]; 2.67% in test [14]; 9.94% in test [15]; 3.85% in test [16]; 8.58% in test [17]; -3.29% in test [18]. For the same molecule, the inhibition was found to be 14.2% in test [19] and 1.06% in test [20].

One may read the inhibition as the drop in the measured response relative to a control, in per cent.
